In PubChem BioAssay:
Unmarked numbers belong to inactive results. The source made the active and inactive calls. Rule as the data show it, unless noted: active = inhibition above about 36%; inactive = the rest.

Test system: transactivating tegument protein VP16 (Human herpesvirus 1)
Experiment: VP16 transactivation reporter inhibitors, counter-screen for SRC2 inhibitor project, cell-based, luminescence, single concentration (AID 652007)
Settings: cell-based VP16 transactivation luciferase reporter, at 8.9 µM, stronger effect = higher value

In the case of `O=c1c(Br)ccc(Br)cc1Br`, the inhibition was 97.7% (active).
`C=C1C(=O)[C@]23C[C@H]1CC[C@H]2[C@]1(C)CCC[C@@](C)(C(=O)OC)[C@H]1C[C@@H]3O` was tested, and the inhibition was 77.6% (active).
With `Cc1cc(C2=NNC(=NC3CC3)SC2)c(C)n1-c1ccccc1` the inhibition was 83.2% (active).
For `CC(C)(C)c1ccc(-c2noc(CCC(=O)NCC3CCCO3)n2)cc1` (stereo not given), the inhibition was 42.1% (active).
With `CCn1c(Cl)c(C=O)s/c1=N\S(=O)(=O)c1ccccc1` the inhibition was 59.6% (active).

Compared with `COc1ccc(CNC(=O)C2CCCN(Cc3nc(-c4cccc(C)c4)oc3C)C2)cc1` (stereo not given), `CCOc1cccc(NC(=O)C2CCCN(S(=O)(=O)c3ccc(OC)cc3)C2)c1` (stereo not given) is lower in inhibition: -10.5% for the first, -26.5% for the second.

Going from `CCS(=O)(=O)Nc1ccc(C2=NN(C(=O)c3ccco3)C(c3cccs3)C2)cc1` (stereo not given) to `Cc1ccc(NS(=O)(=O)c2cccc(C(=O)NCCCN3CCCC3=O)c2)cc1`, the inhibition rises from -5.61% to -1.94%.

Going from `CC(=O)N1CCOc2ccc(S(=O)(=O)NCC3CCC(C(=O)Nc4ccc(C)cn4)CC3)cc21` (stereo not given) to `COc1ccc(S(=O)(=O)N2CCCCCC2)cc1C(=O)NCc1ccco1`, the inhibition falls from 14.8% to -3.91%.

Going from `Cn1nc(C(C)(C)C)cc1C(=O)N1CCCCC1c1cc(C(=O)Nc2ccccc2Cl)no1` (stereo not given) to `Cc1cc(NC(=O)c2ccccc2)c(Cl)cc1N`, the inhibition rises from 7.65% to 25.4%.

Compared with `Cc1cc(C)c(C)c(N=Nc2nc3ccccc3n2C)c1C`, `COc1ccc(Cl)cc1C(=O)Nc1nc2ccccc2[nH]1` is higher in inhibition: -75.3% for the first, -42.5% for the second.

First: CCOc1cccc(NC(=O)C2CC(=O)N(c3ccc(F)cc3)C2)c1 (stereo not given)
Second: COc1ccc(NC(=O)Cc2nnc(SCC(=O)Nc3ccc(F)cc3)n2C)cc1
The inhibition of the first is higher: 6.75% for the first, -17.1% for the second.

Going from `Cc1nc([N+](=O)[O-])c(Br)n1Cc1ccc(Cl)c(Cl)c1` to `Cc1nn(Cc2ccc(C(=O)NC(C)(C)C)o2)c(C)c1Br`, the inhibition falls from 10.6% to 5.83%.

First: NCCOc1ccc(C2CCCCC2)cc1
Second: CC(C)(C)c1ccc(OCCC(=O)OCC(=O)NC2CC2)cc1
The inhibition of the first is lower: -53.7% for the first, 23.8% for the second.

First: Cc1cccnc1CN1CCN(C(=O)c2cc(COc3ccc4ncccc4c3)on2)CC1
Second: CCOc1ccc2oc(C(=O)NCc3ccccc3CN3CCCC3)c(C)c2c1
The inhibition of the first is higher: 8.23% for the first, -10.5% for the second.

First: O=c1[nH]sc2ccccc12
Second: O=S(=O)(O)Sc1ccccc1
The inhibition of the first is higher: 7.96% for the first, -0.6% for the second.

Compared with `COc1ccc(CNCCNC(=O)c2cccs2)c(OC)c1OC`, `COc1cc(C)c(Br)cc1S(=O)(=O)NCc1cccs1` is lower in inhibition: 8.76% for the first, -10.6% for the second.

First: O=C(N/N=C\c1cc(Br)c(Br)o1)C1COc2ccccc2O1 (stereo not given)
Second: CC(C)CC(NC(=O)c1ccco1)C(=O)Nc1ccc2c(c1)OCCO2 (stereo not given)
The inhibition of the first is lower: -16.1% for the first, 10.6% for the second.

Compared with `COc1ccc(C(=O)C(CN2CCOCC2)c2ccccc2)cc1F` (stereo not given), `O=C(CSc1nc(N2CCOCC2)nc(N2CCOCC2)n1)Nc1ccccc1F` is higher in inhibition: -1.66% for the first, 1.31% for the second.

Going from `Cc1cc(=O)n2c3c(c4c(cc13)c(CN(C)C)cc(=O)n4C)OC2` to `CCC/C(C#Cc1cc(OC)cc(OC)c1)=C1/c2ccccc2C(=O)N1c1ccccc1`, the inhibition rises from 2.33% to 3.37%.

First: COc1ccc(C(=O)c2ccc(CC(=O)O)s2)cc1
Second: COc1ccc(/C=C2\SC(=S)N(CCC(=O)NC3C=CS(=O)(=O)C3)C2=O)cc1 (stereo not given)
The inhibition of the first is higher: 29.4% for the first, 3.55% for the second.

Going from `C=CCc1c(C)nc(SC(C)C)[nH]c1=O` to `CCCCSc1nc(C)cc(SCC(=O)N/N=C/c2cccc(OC)c2O)n1`, the inhibition falls from 0.2% to -16.2%.

Compared with `COc1ccc(N2CCN(C(=O)CCCCCn3c(=S)[nH]c4ccc(N5CCOCC5)cc4c3=O)CC2)cc1`, `O=[N+]([O-])c1ccc(-c2ccc(S(=O)(=O)NCCN3CCCC3)cc2)cc1` is higher in inhibition: -3.27% for the first, 12.2% for the second.

For `CNc1ccccc1C(=O)OC(C)C(=O)Nc1ccc(Cl)cn1` (stereo not given), the inhibition was -10.2%.

Biological target: Nuclear receptor coactivator 2 (Homo sapiens) (UniProt Q15596)
Sequence (Q15596 whole entry, looked up): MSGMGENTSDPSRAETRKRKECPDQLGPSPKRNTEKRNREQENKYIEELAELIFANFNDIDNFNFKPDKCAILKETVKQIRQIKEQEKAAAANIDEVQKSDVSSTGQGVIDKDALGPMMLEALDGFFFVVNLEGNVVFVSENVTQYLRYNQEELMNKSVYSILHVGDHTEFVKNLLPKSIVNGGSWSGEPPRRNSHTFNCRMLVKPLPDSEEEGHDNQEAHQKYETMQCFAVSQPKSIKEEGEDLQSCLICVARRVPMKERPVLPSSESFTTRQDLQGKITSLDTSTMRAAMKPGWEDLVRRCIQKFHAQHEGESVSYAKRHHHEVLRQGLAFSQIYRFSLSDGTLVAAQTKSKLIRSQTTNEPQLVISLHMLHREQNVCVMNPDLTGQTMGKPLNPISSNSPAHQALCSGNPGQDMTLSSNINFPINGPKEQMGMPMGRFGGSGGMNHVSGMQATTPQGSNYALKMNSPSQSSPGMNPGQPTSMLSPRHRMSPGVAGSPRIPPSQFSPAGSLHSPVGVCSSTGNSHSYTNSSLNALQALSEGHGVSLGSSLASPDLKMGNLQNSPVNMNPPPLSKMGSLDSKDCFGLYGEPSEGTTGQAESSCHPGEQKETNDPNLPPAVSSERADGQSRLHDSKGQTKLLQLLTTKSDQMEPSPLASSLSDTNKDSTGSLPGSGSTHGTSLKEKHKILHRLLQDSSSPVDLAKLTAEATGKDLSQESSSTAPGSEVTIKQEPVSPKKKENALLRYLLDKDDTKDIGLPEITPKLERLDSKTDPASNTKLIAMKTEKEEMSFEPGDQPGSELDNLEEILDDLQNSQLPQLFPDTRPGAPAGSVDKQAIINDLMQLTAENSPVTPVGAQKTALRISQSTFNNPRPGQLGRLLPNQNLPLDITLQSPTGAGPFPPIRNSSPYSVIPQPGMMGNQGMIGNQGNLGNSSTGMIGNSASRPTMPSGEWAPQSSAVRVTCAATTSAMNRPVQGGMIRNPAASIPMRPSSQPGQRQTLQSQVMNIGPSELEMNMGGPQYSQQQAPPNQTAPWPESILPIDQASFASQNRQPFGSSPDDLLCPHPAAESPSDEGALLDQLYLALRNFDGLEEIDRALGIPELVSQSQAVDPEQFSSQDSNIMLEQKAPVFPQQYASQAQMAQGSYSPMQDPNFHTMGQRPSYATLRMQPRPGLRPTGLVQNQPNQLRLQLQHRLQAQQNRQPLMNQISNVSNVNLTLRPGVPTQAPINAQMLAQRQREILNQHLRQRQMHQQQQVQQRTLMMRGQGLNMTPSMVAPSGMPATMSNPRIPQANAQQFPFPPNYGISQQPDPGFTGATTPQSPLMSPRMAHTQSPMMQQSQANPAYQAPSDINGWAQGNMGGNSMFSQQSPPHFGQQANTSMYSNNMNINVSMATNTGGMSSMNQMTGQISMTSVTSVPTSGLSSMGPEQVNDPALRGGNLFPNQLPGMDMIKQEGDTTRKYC
Experiment: SRC2 coactivator transcriptional activity inhibitors, confirmation, cell-based, luminescence, HEK293, triplicate (AID 652008;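 active = mean inhibition above 46.5%, the solvent-only control mean plus 3 SD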;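 also: 0% = DMSO-treated cells and 100% = Gossypol at 36 µM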)
Settings: HEK293 GAL4-SRC2 luciferase reporter, at 8.9 µM, stronger effect = higher value

For `O=c1c(Br)ccc(Br)cc1Br`, the inhibition was 99.4% (active).
In the case of `Cc1cc(C)c(C)c(N=Nc2nc3ccccc3n2C)c1C`, the inhibition was 49.7% (active).
`C=C1C(=O)[C@]23C[C@H]1CC[C@H]2[C@]1(C)CCC[C@@](C)(C(=O)OC)[C@H]1C[C@@H]3O` was tested, and the inhibition was 90.4% (active).
In the case of `Cc1cc(C2=NNC(=NC3CC3)SC2)c(C)n1-c1ccccc1`, the inhibition was 96.4% (active).
For `CC(C)(C)c1ccc(-c2noc(CCC(=O)NCC3CCCO3)n2)cc1` (stereo not given), the inhibition was 67.2% (active).
In the case of `COc1ccc(/C=C2\SC(=S)N(CCC(=O)NC3C=CS(=O)(=O)C3)C2=O)cc1` (stereo not given), the inhibition was 62.1% (active).
With `Cc1cc(NC(=O)c2ccccc2)c(Cl)cc1N` the inhibition was 52.1% (active).

Going from `COc1ccc(CNC(=O)C2CCCN(Cc3nc(-c4cccc(C)c4)oc3C)C2)cc1` (stereo not given) to `CCOc1cccc(NC(=O)C2CCCN(S(=O)(=O)c3ccc(OC)cc3)C2)c1` (stereo not given), the inhibition falls from 0.33% to -6.98%.

Compared with `CCS(=O)(=O)Nc1ccc(C2=NN(C(=O)c3ccco3)C(c3cccs3)C2)cc1` (stereo not given), `Cc1ccc(NS(=O)(=O)c2cccc(C(=O)NCCCN3CCCC3=O)c2)cc1` is higher in inhibition: -29.7% for the first, 0.08% for the second.

Going from `CC(=O)N1CCOc2ccc(S(=O)(=O)NCC3CCC(C(=O)Nc4ccc(C)cn4)CC3)cc21` (stereo not given) to `COc1ccc(S(=O)(=O)N2CCCCCC2)cc1C(=O)NCc1ccco1`, the inhibition falls from 15.4% to 1.95%.

Compared with `Cn1nc(C(C)(C)C)cc1C(=O)N1CCCCC1c1cc(C(=O)Nc2ccccc2Cl)no1` (stereo not given), `CCOc1ccc2oc(C(=O)NCc3ccccc3CN3CCCC3)c(C)c2c1` is lower in inhibition: 13.2% for the first, -12.9% for the second.

First: CCOc1cccc(NC(=O)C2CC(=O)N(c3ccc(F)cc3)C2)c1 (stereo not given)
Second: COc1ccc(NC(=O)Cc2nnc(SCC(=O)Nc3ccc(F)cc3)n2C)cc1
The inhibition of the first is higher: -14.1% for the first, -24% for the second.

Going from `Cc1nc([N+](=O)[O-])c(Br)n1Cc1ccc(Cl)c(Cl)c1` to `Cc1nn(Cc2ccc(C(=O)NC(C)(C)C)o2)c(C)c1Br`, the inhibition falls from 43.9% to 17.8%.

Compared with `NCCOc1ccc(C2CCCCC2)cc1`, `CC(C)(C)c1ccc(OCCC(=O)OCC(=O)NC2CC2)cc1` is lower in inhibition: 23% for the first, 2.38% for the second.

Compared with `Cc1cccnc1CN1CCN(C(=O)c2cc(COc3ccc4ncccc4c3)on2)CC1`, `COc1ccc(N2CCN(C(=O)CCCCCn3c(=S)[nH]c4ccc(N5CCOCC5)cc4c3=O)CC2)cc1` is lower in inhibition: 15.3% for the first, -4.46% for the second.

Going from `O=c1[nH]sc2ccccc12` to `O=S(=O)(O)Sc1ccccc1`, the inhibition falls from 8.22% to 4.75%.

Compared with `COc1ccc(CNCCNC(=O)c2cccs2)c(OC)c1OC`, `COc1cc(C)c(Br)cc1S(=O)(=O)NCc1cccs1` is lower in inhibition: 9.01% for the first, -12.6% for the second.

First: O=C(N/N=C\c1cc(Br)c(Br)o1)C1COc2ccccc2O1 (stereo not given)
Second: CC(C)CC(NC(=O)c1ccco1)C(=O)Nc1ccc2c(c1)OCCO2 (stereo not given)
The inhibition of the first is lower: -4.84% for the first, 7.27% for the second.

Compared with `COc1ccc(C(=O)C(CN2CCOCC2)c2ccccc2)cc1F` (stereo not given), `COc1ccc(Cl)cc1C(=O)Nc1nc2ccccc2[nH]1` is lower in inhibition: 13.4% for the first, 10.7% for the second.

First: Cc1cc(=O)n2c3c(c4c(cc13)c(CN(C)C)cc(=O)n4C)OC2
Second: CCC/C(C#Cc1cc(OC)cc(OC)c1)=C1/c2ccccc2C(=O)N1c1ccccc1
The inhibition of the first is lower: -129% for the first, -4.64% for the second.

Compared with `COc1ccc(C(=O)c2ccc(CC(=O)O)s2)cc1`, `CNc1ccccc1C(=O)OC(C)C(=O)Nc1ccc(Cl)cn1` (stereo not given) is lower in inhibition: 43.1% for the first, 20.9% for the second.

First: C=CCc1c(C)nc(SC(C)C)[nH]c1=O
Second: CCCCSc1nc(C)cc(SCC(=O)N/N=C/c2cccc(OC)c2O)n1
The inhibition of the first is lower: -25.4% for the first, 22.5% for the second.

Compared with `O=C(CSc1nc(N2CCOCC2)nc(N2CCOCC2)n1)Nc1ccccc1F`, `O=[N+]([O-])c1ccc(-c2ccc(S(=O)(=O)NCCN3CCCC3)cc2)cc1` is higher in inhibition: 14.8% for the first, 17.4% for the second.

Work on `CCn1c(Cl)c(C=O)s/c1=N\S(=O)(=O)c1ccccc1` yielded an inhibition of 16%.
